A selection: hits, their analogues and other compounds. The true share with any hit is near 5.3%.
VACV Venus inh: vaccinia inhibition (Venus reporter) | Vaccinia virus Venus reporter expression, fluorescence | Potency, µM (series often up to 36.5 µM), actives largely listed as inhibitors | actives 0.46% (n = 330,000) | AID 720580; calls by dose curve; tested in A549 cells; also: nearly all actives have a fitted effect of over 30% in size
Marburg entry inh: blocks Marburg virus binding to or entry into cells; Potency, µM (titrated, usually from 37.8 µM), actives largely listed as inhibitors; actives 1.8% (n = 300,000); Marburg virus pseudotyped entry inhibition, cell reporter; calls by dose curve; tested in HEK293 cells
FMDV inh: antivirals against foot and mouth disease virus; FMDV antiviral cell-based qHTS; Potency, µM (doses to about 57.9 µM), most hits filed as inhibitors; actives 1.2% (n = 410,000); AID 1159524; calls by dose curve; tested in HEK293T cells; also: read-out not given here; nearly all actives have a fitted effect of over 45% in size
VACV mCherry inh: inhibitors of vaccinia virus infection (mCherry reporter signal); Vaccinia virus mCherry reporter infection, fluorescence; Potency, µM (top dose mostly 36.5 µM), hits mostly inhibitors; actives 0.63% (n = 310,000); calls by dose curve; tested in A549 cells; also: nearly all actives have a fitted effect of over 35% in size
Lassa entry inh: inhibitors of Lassa virus binding or cell entry; Lassa virus pseudotype entry inhibition, cell reporter; Potency, µM (doses to about 37.9 µM), actives largely listed as inhibitors; actives 1.2% (n = 300,000); calls by dose curve; tested in HEK293 cells; also: nearly all actives have a fitted effect of over 50% in size
HCV inhibitor: inhibitors of hepatitis C virus infection; Huh7.5.1 HCVcc-Cre infection, luciferase reporter, 44 h; Potency, µM (doses to about 41.8 µM), most hits filed as inhibitors; actives 3.4% (n = 340,000); AID 651820; active = well fitted inhibition curve with a large enough effect; inconclusive = small, poorly fitted or top-dose-only effect, or another doubt; inactive = no such curve, though single readings can be large or run the other way
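Reporter virus HCVcc-Cre (~0.5 moi) infects cells exposed to compound; seeding density 1,000 cells/well with 4 h settling beforehand. Luminescence, 15 sec read, taken 44 h post-infection following a 15 min RT substrate incubation.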
Of the large screens only hits and unclear results are named; the others gave an inactive call.

C/C(=N\NC(=O)c1cc2c(s1)CCC(C)C2)c1ccc[nH]1 (centres undefined)	none (no result: VACV Venus inh, Marburg entry inh, VACV mCherry inh, Lassa entry inh)
Cc1ccc(C)c(OCC(O)CN2CCCCC2C)c1 (centres undefined)	Marburg entry inh inconclusive, HCV inhibitor inconclusive (no result: VACV mCherry inh)
CCc1ccc(CNC(=O)c2ccc(CSc3nc4ccncc4n3Cc3ccc(OC)cc3)cc2)cc1	Marburg entry inh inconclusive, VACV mCherry inh inconclusive (no result: Lassa entry inh, HCV inhibitor)
Cc1c(C)n(Cc2ccccc2)c2ncnc(NN)c12	FMDV inh inconclusive, HCV inhibitor 11µM (no result: VACV Venus inh, Marburg entry inh, VACV mCherry inh, Lassa entry inh)
CCCSc1ccc(-c2nn(-c3ccccc3)cc2/C=C(/C#N)C(=O)N2CCOCC2)cc1	Marburg entry inh 7.1µM, Lassa entry inh inconclusive, HCV inhibitor inconclusive
CCc1ccc(NC(=O)CSc2ncc(S(=O)(=O)c3cc(C)ccc3C)c(=O)[nH]2)cc1	none (no result: Lassa entry inh, HCV inhibitor)
O=C1/C(=C/c2cccs2)N=C(c2cccs2)N1Nc1ccccc1	Marburg entry inh inconclusive, HCV inhibitor 14µM (no result: VACV mCherry inh)
CC[C@@H]1C=C(C(=O)O)[C@H](c2ccc3c(c2)OCO3)N1S(=O)(=O)c1ccc(C)cc1	VACV mCherry inh inconclusive, HCV inhibitor 32µM (no result: Marburg entry inh, Lassa entry inh)
C=CCCCN1C=C(C(C)=O)C(c2ccccc2)NC1=O (centres undefined)	none (no result: VACV Venus inh, FMDV inh, VACV mCherry inh, Lassa entry inh, HCV inhibitor)
COc1ccc(-c2ccc(=O)n(CC(=O)Nc3ccc(N(C)C)cc3)n2)cc1	none (no result: Marburg entry inh, HCV inhibitor)
O=C(/C=C/c1ccc(Cl)cc1Cl)Nc1cccc(S(=O)(=O)NC2=NCCC2)c1	Marburg entry inh 13µM, Lassa entry inh 15µM, HCV inhibitor inconclusive (no result: VACV Venus inh, VACV mCherry inh)
C/C(=N/NC(=O)c1ccc(C(C)(C)C)cc1)c1ccccn1	VACV Venus inh inconclusive, Marburg entry inh inconclusive, VACV mCherry inh 2.8µM, Lassa entry inh inconclusive, HCV inhibitor 3.5µM
Oc1ccccc1Nc1nc(NCc2ccco2)c2ccccc2n1	FMDV inh inconclusive, HCV inhibitor 13µM (no result: VACV Venus inh, Marburg entry inh, VACV mCherry inh, Lassa entry inh)
CN(c1ccc(-c2csc(NC(=O)C3CC(=O)N(Cc4ccco4)C3)n2)cc1)S(C)(=O)=O (centres undefined)	FMDV inh 22µM, HCV inhibitor inconclusive (no result: VACV Venus inh, Marburg entry inh, VACV mCherry inh, Lassa entry inh)
COc1cc2nc(N3CCN(C)CC3)nc(NC3CCN(Cc4ccccc4)CC3)c2cc1OC	none (no result: Marburg entry inh, FMDV inh, Lassa entry inh, HCV inhibitor)
CCn1cc(C(=O)N(C)c2cc(C)ccc2C)c2cc(OC)c(OC)cc2c1=O	Marburg entry inh inconclusive (no result: HCV inhibitor)
CCOc1ccc2cc(C#N)c(SCC(=O)N3CCOCC3)nc2c1	HCV inhibitor inconclusive (no result: VACV Venus inh, VACV mCherry inh)
O=C(Nc1ccc(N2CCN(C(=O)c3ccccc3)CC2)c(Cl)c1)c1ccc(Br)o1	Marburg entry inh inconclusive, Lassa entry inh 21µM, HCV inhibitor inconclusive (no result: VACV Venus inh, VACV mCherry inh)
COc1cc(NS(=O)(=O)c2ccc(OC)c(C)c2C)c(OC)cc1Cl	VACV Venus inh inconclusive, Marburg entry inh inconclusive, VACV mCherry inh inconclusive, Lassa entry inh inconclusive, HCV inhibitor 10µM
OC(COCC1CC=CCC1)Cn1cnc2ccccc21 (centres undefined)	Marburg entry inh inconclusive, FMDV inh inconclusive (no result: VACV Venus inh, VACV mCherry inh)
COc1ccc(-n2c(COc3ccc(C)cc3)nnc2SCc2ccc(C#N)cc2)cc1	Marburg entry inh inconclusive, HCV inhibitor 22µM (no result: VACV Venus inh, VACV mCherry inh)
O=C(CSc1nc2ccccc2s1)N/N=C/c1ccc(C(=O)O)cc1	none (no result: Marburg entry inh, Lassa entry inh)
Cc1ccc(CCNC(=O)C2CCN(Cc3nc(-c4ccccc4C)oc3C)CC2)cc1	FMDV inh inconclusive (no result: HCV inhibitor)
CCc1cccc(N(C)C(N)=Nc2cccc3ccccc23)c1	Marburg entry inh 11µM, Lassa entry inh 13µM
CN(C)c1ccc(C=c2c3ccccc3n3c2c2ccccc2[n+]3C)cc1	VACV Venus inh inconclusive, Marburg entry inh inconclusive, FMDV inh 25µM, VACV mCherry inh inconclusive, Lassa entry inh 7.1µM, HCV inhibitor 8.9µM
CCOC(=O)c1c(NC(=O)c2cc(-c3ccc(OC)cc3)on2)sc(C)c1C	none (no result: HCV inhibitor)
COc1cccc(NC(=O)C(=O)NCC(c2cccnc2)N2CCN(c3ccccc3)CC2)c1 (centres undefined)	Lassa entry inh 11µM (no result: Marburg entry inh, HCV inhibitor)
CCOC(=O)CNC(=S)N(Cc1cccs1)C1CCCC1	Marburg entry inh inconclusive
CCOC(=O)C1(CCc2ccccc2)CCN(Cc2ccc(OC)cc2)CC1	Marburg entry inh inconclusive, Lassa entry inh inconclusive
CCCc1c(NC(=O)Nc2ccc(Cl)cc2Cl)cnn1-c1ccccc1	Marburg entry inh 0.89µM, VACV mCherry inh inconclusive, Lassa entry inh inconclusive, HCV inhibitor inconclusive

Assay outcomes from PubChem BioAssay.
